Laboratory results: PubChem BioAssay AID463173 (ICCB-Longwood Screening Facility, Harvard Medical School, 2010)
The whole screen tested about 52,000 compounds, of which about 1,700 (3.3%) were called active. For the sample, actives were picked, then their nearest neighbours and some compounds at random. Values without a mark were called inactive. No stated cut-off is given here; in the data, active means survival mostly below about 52% (no sharp cut-off); inactive means mostly above about 56%.

System: Wild type
Test: growth inhibition of S. aureus wild type versus tarO mutant, primary screen, teichoic acid synthesis inhibitors, RN4220, OD600 (AID 463173)
Conditions: S. aureus RN4220 wild type/DeltatarO growth, OD600, 18 h, hits give low values, screened at 18.75 µg/mL (by protocol)

| Structure (SMILES) | survival |
| --- | --- |
| O=C(C1c2ccccc2Oc2ccccc21)N1CCCCC1 | 103% |
| CCNC(=O)C1CCN(Cc2cc3ccccc3n2Cc2ccc(C)cc2)CC1 | 85% |
| CCOC(=O)c1cnc2cc(F)c(F)cc2c1Nc1ccccc1O | 169% |
| COc1ccc(CCNC(=O)c2cc(-c3ccc(C)cc3)nc3n[nH]c(-c4ccc(F)cc4)c23)cc1OC | 136% |
| CCOC(=O)c1c(Nc2ccccc2)nnc(-c2ccccc2)c1-c1ccccc1 | 5% (active) |
| CCOc1ccc(CCNC(=O)c2c(C)oc3ncn(C)c(=O)c23)cc1 | 82% |
| OCCN(CCO)c1ncnc2c1cnn2-c1ccc(F)cc1 | 1% (active) |
| COc1ccc(NC(=O)C2=C(C)Nc3ncnn3C2c2cccn2C)cc1 (stereo not drawn) | 85% |
| COc1cccc(OCc2nc3ccccc3n2CCOc2ccc(C)cc2)c1 | 62% |
| CCOc1ccc(CNS(=O)(=O)c2ccc3c(c2)CC(C)N3C(C)=O)cc1OC (stereo not drawn) | 70% |
| CCCn1c(NCc2ccc(N(CC)CC)cc2)nc2ccccc21 | 0% (active) |
| CCN1CCN(C(=O)Cn2ncc3c4ccccc4n(Cc4c(C)cc(C)cc4C)c3c2=O)CC1 | 126% |
| O=C(CSc1nc2ccccc2n1Cc1ccccc1F)NCc1ccccc1 | 99% |
| CC(C)c1ccccc1NC(=O)CC(C)(C)C | 121% |
| COC(=O)c1ccc(CSc2nc3c([nH]c4ccccc43)c(=O)n2-c2cccc(Cl)c2)o1 | 71% |
| Cc1ccc(-c2noc(CN(C(=O)COc3cc(C)cc(C)c3C)C(C)C)n2)cc1 | 1% (active) |
| CCc1ccc(NC(=O)Cn2c(=O)n(CCC(=O)NCCc3ccc(OC)c(OC)c3)c(=O)c3ccccc32)cc1 | 102% |
| CCc1ccc(C(=O)c2cn(CC(=O)Nc3ccc4c(c3)OCCO4)c3ccc(C)cc3c2=O)cc1 | 84% |
| CCC(C)n1c(=O)c2sccc2n2c(CCCC(=O)Nc3ccc(F)cc3)nnc12 (stereo not drawn) | 97% |
| O=C(NCCc1ccc(Cl)cc1)C1CCN(c2ncnc3c2nc2n3CCCCC2)CC1 | 80% |
| Cc1ccc(-c2cc(C(=O)Oc3ccccc3)c3cccc(C)c3n2)cc1 | 13% (active) |
| C=C(C)CSc1nc2sc3c(c2c(=O)n1CCCC)CCCC3 | 0% (active) |
| CCCCN(C)C(=O)CSc1c2c(nc3ccc(Cl)cc13)CCCC2 | -2% (active) |
| COc1ccc2c(c1)Cc1sc(NC(=O)c3cccc(C)c3)nc1-2 | 7% (active) |

| Structure (SMILES) | survival |
| --- | --- |
| COc1ccc(-c2nc3ccccc3n3c(-c4ccccc4)c4c(=O)n(C)c(=O)n(C)c4c23)cc1 | 80% |
| Cc1ccc(CNC(=O)Cc2c(C)c3cc4c(C)coc4cc3oc2=O)cc1 | 92% |
| CCOC(=O)c1cc2oc(C)cc2n1CCCN1C(=O)c2ccccc2C1=O | -1% (active) |
| CCn1c(CNc2cccc(Cl)c2)nnc1SCc1ccccc1 | 105% |
| Cc1ccc(C)c(N2CCN(c3nc4ccccc4c(=O)n3-c3ccccc3)CC2)c1 | 10% (active) |
| CCOc1ccccc1NC(=O)C(NS(=O)(=O)c1ccc2c(c1)CCC(=O)N2)c1ccccc1 (stereo not drawn) | 76% |
| CCS(=O)(=O)c1oc(-c2ccc(F)cc2)nc1S(=O)(=O)c1ccccc1 | -1% (active) |
| CC(=O)Nc1ccc(OCC(O)CN2CCN(c3ccc(C)c(Cl)c3)CC2)cc1 (stereo not drawn) | 98% |
| COC(=O)c1ccccc1NC(=O)CSc1nnc2cc(C)c3cc(C)cc(C)c3n12 | 72% |
| Fc1ccc(-n2ncc3c(NCCC4=CCCCC4)ncnc32)cc1 | 59% |
| Cc1oc2c(C)c3oc(=O)c(CC(=O)N4CCCCC4)c(C)c3cc2c1C | 83% |
| CC(C)(C)c1ccc(C2Sc3ccccc3NC3=C2C(=O)c2ccccc23)cc1 (stereo not drawn) | 82% |
| COc1ccccc1C(=O)Nc1ccccc1C(=O)OCc1cc(=O)n2c(C)csc2n1 | 131% |
| Cc1nn(Cc2ccccc2)c(C)c1NC(=O)c1cc(C(C)C)on1 | 77% |
| Cc1ccc(C(=O)N2CCn3c4c(c5cc(C)ccc53)CCCC42)cc1 (stereo not drawn) | -10% (active) |
| CCN(C(=O)C1CCC(CNS(=O)(=O)c2cccc3nsnc23)CC1)c1cccc(C)c1 (stereo not drawn) | 86% |
| Cc1c(C(N)=O)sc2ncn(Cc3ccccc3)c(=O)c12 | 112% |
| CCC(=O)C1=C(c2ccc(F)cc2)N(C(=O)CC)n2c(nnc2-c2ccc(OC)cc2)S1 | 53% |
| COc1ccc(NC(=O)c2oc3ccccc3c2NC(=O)Cc2coc3ccc(C)cc23)cc1 | 85% |
| COc1cc(CNc2ccc3[nH]c(=O)[nH]c3c2)cc(Br)c1OCc1ccc(F)cc1 | 117% |
| CC1CCCCN1C(=O)CSc1nc(C2CC2)nc2ccccc12 (stereo not drawn) | 110% |
| CCCN(C(=O)CCc1nc(-c2ccc(C)cc2)no1)c1ccc(OCC)cc1 | 0% (active) |
| COc1ccccc1-c1nn(CCC(=O)Nc2ccccc2)c2nc(C)cc(C)c12 | 86% |
| CCCn1c(=O)sc2cc(NC(=O)c3ccccc3Cl)ccc21 | 71% |

| Structure (SMILES) | survival |
| --- | --- |
| CCc1ccc(CN(Cc2ccco2)C(=O)COc2ccccc2Cl)cc1 | 85% |
| CC(C)(C)OC(=O)N1CCC(c2c(C(=O)NCCN3CCOCC3)cnn2-c2cccc(F)c2)CC1 | 120% |
| COc1cccc(CNC(=O)Cn2c(SCC(=O)Nc3ccc(C)c(C)c3)nc3ccccc32)c1 | 76% |
| CC(C)NC(=O)c1nc2ccccc2s1 | 120% |
| CCOc1ccc(C(=O)NCCSc2c(C)[nH]c3ccccc23)cc1OCC | 86% |
| Cc1c(Cl)cccc1-n1ncc(C(=O)NC2CCCC2)c1C1CCN(C(=O)OC(C)(C)C)CC1 | 66% |
| Cc1cc2c(cc1S(=O)(=O)N(C)CC(=O)Nc1cccc(C#N)c1)OCC(=O)N2 | -4% (active) |
| CC(=O)c1cccc(NC(=O)C2CCN(S(=O)(=O)c3ccc4c(c3)oc(=O)n4C)CC2)c1 | 90% |
| O=C(Cn1c(=O)c2ccccc2n(CC(=O)Nc2ccccc2F)c1=O)NCCc1ccccc1 | 89% |
| O=C(Oc1ccccc1-c1nc(-c2ccccc2)no1)c1ccccc1 | 100% |
| O=c1c2c([nH]n1-c1ccccc1)CCCC2 | 123% |
| CCC(=O)N1CCc2cc(S(=O)(=O)NC(C(=O)NCCc3ccccc3)C(C)C)ccc21 (stereo not drawn) | 83% |
| CSc1nnc2c(n1)OC(c1cccc(O)c1Cl)Nc1ccccc1-2 (stereo not drawn) | 71% |
| CCOc1ccc(CC(=O)NCCc2sc3nc(-c4ccc(F)cc4)nn3c2C)cc1 | 71% |
| CC1=CC(C)(C)Nc2ccc(OC(=O)c3ccco3)cc21 | 125% |
| CCOC(=O)c1c(NC(=O)c2cc(OCC)c(OCC)c(OCC)c2)sc2c1CCCCC2 | 83% |
| Cc1ccc(Cl)cc1-n1c(SCC(=O)NCc2ccccc2)nc2n[nH]c(C)c2c1=N | 72% |
| N#Cc1ccc(S(=O)(=O)N2CCC(Oc3cccc(C(F)(F)F)c3)CC2)cc1 | 84% |
| COc1ccc(-c2cc(C(=O)Nc3sc4c(c3C#N)CCCC4)no2)cc1OC | 80% |
| Cc1ccc2nc(-c3ccncc3)c(Nc3ccccc3C)n2c1 | 101% |
| O=C(Nc1ccc2oc(-c3cccnc3)nc2c1)c1ccc(-c2cccc(OC(F)(F)F)c2)o1 | 80% |
| COc1ccc(N2CCN(c3nc4ccc(C)cc4n4nnnc34)CC2)cc1 | -6% (active) |
| CC(C)c1ccc2occ(CC(=O)Nc3ccccc3Cl)c2c1 | 81% |
| CCOC(=O)c1cnc2ccc(OCC)cc2c1NCCc1ccc(OC)c(OC)c1 | 133% |

| Structure (SMILES) | survival |
| --- | --- |
| COC(=O)C1=C(c2ccccc2)c2ccccc2S(=O)(=O)N1CC(=O)Nc1ccc(OC)cc1OC | 154% |
| Cc1cccc(Cn2c(=O)n3nc(-c4ccccc4)nc3c3ccccc32)c1 | -24% (active) |
| COc1ccc(C2=C(C(C)=O)Sc3nnc(-c4ccccc4)n3N2C(C)=O)cc1 | 76% |
| COC(=O)c1c(NC(=O)COc2ccc(Cl)cc2C)sc2c1CCCCC2 | 83% |
| CCOC(=O)c1cnc(NCc2ccc(OC)cc2OC)c2ccccc12 | 117% |
| CCNC(=O)c1c(C)oc2ncn(C)c(=O)c12 | 119% |
| Cc1cc(C(=O)Nc2cccc(C)c2C)c2c(C)nn(-c3cccc(F)c3)c2n1 | 73% |
| COc1ccc(-c2cc(C(F)(F)F)nc(-n3nc(C(F)(F)F)cc3C)n2)cc1 | 50% |
| O=C(Cn1nc(-c2ccc(Cl)cc2)c2ccccc2c1=O)Nc1cccc(C(F)(F)F)c1 | 71% |
| COc1ccc2c(c1)c1c(c(=O)n(-c3cccc(Cl)c3)c(=O)n1CC(=O)N1CCCC1)n2C | 73% |
| CC(=O)Nc1ccccc1-c1nc2cc(C#N)c(C#N)cc2[nH]c1=O | 108% |
| O=C(CSc1n[nH]c(-c2ccccc2Cl)n1)NCCc1ccccc1 | 72% |
| CC(C)Nc1nc(C#N)nc(NC(C)C)n1 | 130% |
| CCOc1ccc(NC(=O)Cn2cc(C(=O)C3CC3)c3ccccc32)cc1 | 78% |
| O=S(=O)(Nc1nc2n(n1)C(c1ccc(F)cc1)C=C(c1ccccc1)N2)c1ccc(Cl)cc1 (stereo not drawn) | 14% (active) |
| COc1ccc(CNCCC(c2ccccc2)c2ccc3c(c2)OCO3)cc1 (stereo not drawn) | 3% (active) |
| CCn1c(C(=O)NCc2ccc(OC)cc2)cc2sc(Cl)cc21 | 37% |
| O=C(NCC(c1ccc2c(c1)OCO2)N1CCN(c2ccc(F)cc2)CC1)c1cccc([N+](=O)[O-])c1 (stereo not drawn) | 83% |
| COc1ccc(-c2cc3nc(C)c(CCC(=O)N4CCN(c5ccc(F)cc5)CC4)c(C)n3n2)c(OC)c1 | 85% |
| COc1ccccc1NC(=O)CSC1=Nc2ccccc2N=C(c2ccc(F)cc2)C1 | 71% |
| Cc1ccc(S(=O)(=O)c2c(O)cc(C)c(NS(=O)(=O)c3ccc(Br)cc3)c2C)cc1 | -1% (active) |
